The target of experiment [1] is Methanococcus maripaludis chaperonin (MmCpn) (UniProt Q6LX38). The experiment can be described thus: High-Throughput Screening for Modulators of Cytosolic Chaperonin Activity: MmCpn Primary Screen (AID 488978).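 Note: 50 nM MmCpn enzyme hydrolysing 30 µM ATP at 37 °C; 0% is about no effect.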 Summed up:
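Measures ATPase turnover of the M. maripaludis chaperonin (50 nM final) against 30 uM ATP over 10 min at 37C, with compound added 5 min beforehand at room temperature. ADP is quantified by HTRF immunodetection.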

The target in experiment [2] is Transient receptor potential cation channel subfamily V member 1 (Homo sapiens) (UniProt Q8NER1). The experiment can be described thus: HTS Assay for Compounds that Act as Enhancers of the Vanilloid Receptor 1 (AID 488979). Note: 0% is about no effect. The method in brief: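 TRPV1-expressing cells loaded with Fluo-8 calcium dye; compounds added and calcium influx read kinetically for 3 min (agonist phase), then capsaicin at EC20 added and read 2 min more for enhancement. Fluorescence ex 480/em 520 nm.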

The target in experiment [3] is Thyrotropin receptor (Homo sapiens) (UniProt P16473). The experiment is described as follows: qHTS Assay for Antagonists of the Thyroid Stimulating Hormone Receptor (AID 488980). Note: series mostly up to about 58 µM; 0% is about no effect. Summed up: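 Cells expressing human TSHR (HEK293) are dispensed in HBSS/HEPES containing 70 uM RO 20-1724, compound is added, then TSH at EC80 (4 nM final). Antibody in lysis buffer follows, 30 minutes at room temperature before HTRF detection.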
In general terms: Quantitative high-throughput screening tests each substance at several concentrations.

Experiment [4] addresses D(1A) dopamine receptor (Homo sapiens) (UniProt P21728). The experiment is described as follows: HTS Assay for Allosteric Agonists of the Human D1 Dopamine Receptor: Primary Screen for Agonists (AID 488981). Note: 0% is about no effect. The method in brief: (§1)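 Tetracycline-induced HEK293 T-REx cells force-coupled to calcium signalling were incubated overnight at 30 C and dye-loaded at room temperature. Calcium flux over 180 s after compound addition flagged agonists; a further 180 s read after EC20 dopamine flagged potentiators.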

The target is the same in experiment [5]. The experiment is described as follows: HTS Assay for Allosteric Agonists of the Human D1 Dopamine Receptor: Primary Screen for Potentiators (AID 488982). Note: 0% is about no effect. Summed up:
as §1

The target is the same in experiment [6]. The experiment can be described thus: HTS Assay for Allosteric Agonists of the Human D1 Dopamine Receptor: Primary Screen for Antagonists (AID 488983).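 Note: calcium flux response to an EC80 dopamine challenge measured with no-wash dye; % is set by controls: 0 for no effect and ±100 for the full control effect; nearly all actives have a fitted effect of over 65% in size.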 Summed up: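 Calcium-flux read-out in inducible HEK293 T-REx cells expressing D1, dye-loaded 30–90 min at room temperature. Kinetic reads: 180 s after compound (agonist phase), then 180 s after an EC80 dopamine challenge.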

Experiment [7] is described as follows: Validation screen for small molecules that induce genotoxicity in human embryonic kidney (HEK293T) cells expressing luciferase-tagged ELG1 (AID 493106). Note: 0% is about no effect. Summed up:
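ELG1-luciferase reporter readout (ONE-Glo, 30 min, room temperature) after 16 hr compound treatment at 37 °C of HEK293T cells at 2,000 per well. Rising luminescence flags genotoxic stress.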

The target in experiment [8] is ATPase family AAA domain-containing protein 5 (Homo sapiens) (UniProt Q96QE3). The experiment can be described thus: Validation screen for small molecules that inhibit ELG1-dependent DNA repair in human embryonic kidney (HEK293T) cells expressing luciferase-tagged ELG1 (AID 493107). Note: nearly all actives have a fitted effect of over 70% in size. Note: potency is the fitted concentration of half-maximal effect. The method in brief:
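Luciferase read-out, ONE-Glo, 30 min at room temperature, follows 16 h co-exposure at 37 C of compound and the DNA-damaging agent 5-fluorouridine. Cells: HEK293T with ELG1-luciferase fusion, 2,000 per well, DMSO as vehicle.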

Experiment [9] has as its target Thyrotropin-releasing hormone receptor (Homo sapiens) (UniProt P34981). The experiment is described as follows: qHTS for Small Molecule Agonists and Allosteric Enhancers of Human TRH Receptor: Validation Screen for Agonists (AID 493127;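 active = calcium activation more than 3 SD above the typical response in the agonist read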;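 note: intracellular calcium rise by fluo-8 fluorescence before TRH EC20 addition; 0% is about no effect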). The following applies: TRH receptor agonist cell assay; at 2 µM; stronger effect = higher value. Summed up:
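Compound-evoked intracellular calcium release in fluo-8-loaded TRHR cells, read kinetically on FDSS (Ex 480/Em 530, 1 s/cycle) after 23 nL pintool transfer. Agonist phase preceded 10 nM TRH EC20 addition.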

A short description of experiment [10]: Nrf2 qHTS screen for inhibitors: Validation (AID 493153; active = well fitted inhibition curve with a large enough effect in the main read-out, with a control signal flat, not every such curve was filed as active; note: potency is the fitted concentration of half-maximal effect). The following applies: Potency: luciferase luminescence; viability change: measured here: cytotoxicity max response. Summed up:
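Concentration-response on A549 ARE_Fluc reporter cells exposed 18-24 h at 37 C, 5% CO2. Cytotoxicity read first by CellTiter-Fluor fluorescence (Ex 405/Em 525), then Nrf2 inhibition by BugLite luminescence after 15 min.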

Experiment [11] in a line: qHTS for Inhibitors of Cell Surface uPA Generation: Validation Assay (AID 493164).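 Note: RAW 264.7 macrophage cells exposed to compound for 18 h; 0% is about no effect.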 Summed up: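 ATP-Lite luminescence read-out: ATP remains high when uPA activity-dependent LF translocation into the cytoplasm is blocked. RAW 264.7 cells, 18 h compound exposure at 37 C; 7-point titration, 2.45 nM to 38.3 uM final.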
The target of experiment [12] is Galactokinase (Homo sapiens) (UniProt P51570). The experiment can be described thus: qHTS Validation Assay for Inhibitors of Human Galactokinase (GALK) (AID 493189). Note: 0% is about no effect. Summed up: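 Compounds were pin-transferred into ATP buffer, then GALK-galactose mix was added (final 5 nM enzyme, 100 uM galactose, 35 uM ATP). After 1 h at room temperature, remaining ATP was measured luminescently.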

Experiment [13] is described as follows: Validation screen for small molecules that induce DNA re-replication in SW480 colon adenocarcinoma cells (AID 504364). Note: 0% is about no effect. The method in brief: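 Image-based DNA content read-out: Hoechst stain 40 min, total nuclear fluorescence intensity (ex 405 nm, em 500-530 nm) after 48 h compound exposure of 250 SW480 cells/well at 37 C, 5% CO2, versus DMSO vehicle.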
Experiment [14] has as its target Peptidyl-prolyl cis-trans isomerase NIMA-interacting 1 (Homo sapiens) (UniProt Q13526). The experiment is described as follows: qHTS Validation Assay to Find Inhibitors of Pin1 (AID 504536; active = well fitted inhibition curve with a large enough effect in the polarisation, with a control signal flat, not every such curve was filed as active; the % refers to the polarisation;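 note: 0% = full Pin1 enzyme wells and -100% = no-enzyme wells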). The method in brief: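 Fluorescence polarization competition: compounds (titration) displace HiFluor-488-labeled Pin1-1b peptide from Pin1 (0.3 uM final) in pH 7.5 HEPES buffer with DTT, 10 min at room temperature; %Activity normalized to no-enzyme wells, curves fitted.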

Experiment [15] has as its target Phosphoglycerate kinase, glycosomal (Trypanosoma brucei brucei) (UniProt P07378). The experiment can be described thus: qHTS Validation Assay to Find Inhibitors of Phosphoglycerate Kinase (AID 504547).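 Note: control wells lack PGK and mark full inhibition.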 Summed up: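 In TEA buffer (100mM, pH 7.6) containing 5mM MgCl2 and 0.01% Tween-20, the GAPDH-coupled PGK reaction proceeded for 60 minutes at room temperature before a single luminescence reading using Kinase-Glo Plus.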

The target of experiment [16] is phosphoglycerate mutase (Leishmania major) (UniProt Q4Q090). The experiment can be described thus: qHTS Validation Assay to Find Inhibitors of Phosphoglycerate Mutase (AID 504548). Note: series mostly up to about 58 µM; % is set by controls: 0 for no effect and ±100 for the full control effect. The following applies: Potency: inhibition qHTS. The method in brief:
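Lm PGAM 1.25nM final; 100 mM TEA pH 7.6, 5 mM MgCl2, 0.01% Tween-20; 45 min RT; Kinase-GloPlus, 10 min; end-point luminescence. Enzyme-free wells as negative controls.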

Experiment [17] addresses Ubiquitin carboxyl-terminal hydrolase 1 (Homo sapiens) (UniProt O94782). The experiment is described as follows: Inhibitors of USP1/UAF1: Pilot qHTS (AID 504865).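 Note: rhodamine fluorescence freed from ubiquitin-rhodamine substrate followed over time; top concentration of the series differs between compounds; % is set by controls: 0 for no effect and ±100 for the full control effect; nearly all actives have a fitted effect of over 35% in size.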 The method in brief:
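Kinetic fluorescence assay: 1nM USP1/UAF1, 15 min compound preincubation, then 150nM Ub-Rho; 480/540 nm.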

Experiment [18] is described as follows: qHTS for Inhibitors of ATXN expression: Validation of Cytotoxic Assay (AID 588349). Note: % is set by controls: 0 for no effect and ±100 for the full control effect. Summed up: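 Cytotoxicity counter-screen: ATP-based luminescent viability (CellTiter Glo) after 72 hr exposure of HEK293 cells to a compound titration at 37 degrees C.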

The structures appear in SMILES notation. Results filed as inconclusive are left out. The source made the active and inactive calls. Unless noted, calls come from the whole dose curve; as a rule, active = well fitted curve in the direction sought with a large enough effect; inconclusive = small, poorly fitted or top-dose-only effect, or another doubt; inactive = no such curve, though single readings can be large; an effect the other way counts as inactive or inconclusive.

ATPase family AAA domain-containing protein 5 (Homo sapiens), sequence (Q96QE3 whole entry, looked up, the tested form may be a part): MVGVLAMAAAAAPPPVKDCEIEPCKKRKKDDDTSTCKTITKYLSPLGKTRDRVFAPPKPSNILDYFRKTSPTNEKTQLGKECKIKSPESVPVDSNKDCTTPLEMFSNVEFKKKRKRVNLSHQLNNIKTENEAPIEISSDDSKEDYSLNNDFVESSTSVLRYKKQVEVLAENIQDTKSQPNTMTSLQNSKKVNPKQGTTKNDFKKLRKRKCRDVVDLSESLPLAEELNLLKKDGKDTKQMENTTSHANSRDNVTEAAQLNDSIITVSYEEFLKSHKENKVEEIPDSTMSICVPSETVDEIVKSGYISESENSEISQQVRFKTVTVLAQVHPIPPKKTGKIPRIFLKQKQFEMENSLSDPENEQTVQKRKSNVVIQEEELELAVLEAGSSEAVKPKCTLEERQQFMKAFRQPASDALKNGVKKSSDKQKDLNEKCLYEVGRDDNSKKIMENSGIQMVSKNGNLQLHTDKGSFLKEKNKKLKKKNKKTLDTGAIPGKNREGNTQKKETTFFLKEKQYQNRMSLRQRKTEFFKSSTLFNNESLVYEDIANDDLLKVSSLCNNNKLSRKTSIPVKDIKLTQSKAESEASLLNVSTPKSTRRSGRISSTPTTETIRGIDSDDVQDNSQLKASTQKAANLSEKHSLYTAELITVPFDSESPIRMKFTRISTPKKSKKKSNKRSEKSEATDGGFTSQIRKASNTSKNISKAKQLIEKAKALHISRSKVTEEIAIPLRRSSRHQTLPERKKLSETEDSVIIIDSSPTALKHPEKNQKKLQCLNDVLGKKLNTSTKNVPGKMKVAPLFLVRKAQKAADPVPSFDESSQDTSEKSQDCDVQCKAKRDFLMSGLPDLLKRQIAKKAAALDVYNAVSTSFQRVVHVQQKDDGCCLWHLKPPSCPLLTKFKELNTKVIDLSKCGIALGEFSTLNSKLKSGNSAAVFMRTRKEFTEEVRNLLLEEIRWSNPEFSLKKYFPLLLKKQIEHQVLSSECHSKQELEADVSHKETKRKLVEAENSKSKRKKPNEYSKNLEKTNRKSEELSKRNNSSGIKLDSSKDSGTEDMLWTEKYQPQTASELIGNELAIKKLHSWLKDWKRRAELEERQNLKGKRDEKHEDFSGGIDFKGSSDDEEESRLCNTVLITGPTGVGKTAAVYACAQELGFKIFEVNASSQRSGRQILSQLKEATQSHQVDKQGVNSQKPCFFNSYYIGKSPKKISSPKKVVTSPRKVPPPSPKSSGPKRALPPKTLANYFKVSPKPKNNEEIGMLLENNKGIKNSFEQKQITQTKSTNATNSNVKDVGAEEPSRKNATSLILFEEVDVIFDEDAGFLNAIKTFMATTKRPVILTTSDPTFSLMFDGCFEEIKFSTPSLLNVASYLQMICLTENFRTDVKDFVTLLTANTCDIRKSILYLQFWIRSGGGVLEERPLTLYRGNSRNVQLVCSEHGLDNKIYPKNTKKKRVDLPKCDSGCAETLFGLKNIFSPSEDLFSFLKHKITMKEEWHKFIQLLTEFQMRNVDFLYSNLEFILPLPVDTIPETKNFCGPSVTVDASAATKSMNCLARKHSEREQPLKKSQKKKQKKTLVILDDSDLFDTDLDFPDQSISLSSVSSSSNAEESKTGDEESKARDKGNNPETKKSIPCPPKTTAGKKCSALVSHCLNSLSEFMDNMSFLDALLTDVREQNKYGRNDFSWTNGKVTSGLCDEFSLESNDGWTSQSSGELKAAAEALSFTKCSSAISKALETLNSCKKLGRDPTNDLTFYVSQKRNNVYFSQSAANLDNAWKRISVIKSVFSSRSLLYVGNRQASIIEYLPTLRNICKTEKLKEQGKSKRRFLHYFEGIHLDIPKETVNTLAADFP
Phosphoglycerate kinase, glycosomal (Trypanosoma brucei brucei), sequence (P07378 whole entry, looked up): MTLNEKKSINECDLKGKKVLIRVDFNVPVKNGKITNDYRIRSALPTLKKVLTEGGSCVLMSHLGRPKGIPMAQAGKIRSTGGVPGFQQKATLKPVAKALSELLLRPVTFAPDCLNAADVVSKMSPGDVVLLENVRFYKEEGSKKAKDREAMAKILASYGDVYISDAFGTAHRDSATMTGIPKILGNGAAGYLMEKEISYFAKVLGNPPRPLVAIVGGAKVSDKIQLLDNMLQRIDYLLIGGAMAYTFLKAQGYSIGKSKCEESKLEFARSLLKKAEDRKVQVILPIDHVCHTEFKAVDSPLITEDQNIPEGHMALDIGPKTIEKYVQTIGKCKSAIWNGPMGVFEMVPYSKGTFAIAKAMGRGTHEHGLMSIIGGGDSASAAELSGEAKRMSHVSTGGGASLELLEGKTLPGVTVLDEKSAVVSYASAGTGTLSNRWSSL
phosphoglycerate mutase (Leishmania major), sequence (Q4Q090 1-553): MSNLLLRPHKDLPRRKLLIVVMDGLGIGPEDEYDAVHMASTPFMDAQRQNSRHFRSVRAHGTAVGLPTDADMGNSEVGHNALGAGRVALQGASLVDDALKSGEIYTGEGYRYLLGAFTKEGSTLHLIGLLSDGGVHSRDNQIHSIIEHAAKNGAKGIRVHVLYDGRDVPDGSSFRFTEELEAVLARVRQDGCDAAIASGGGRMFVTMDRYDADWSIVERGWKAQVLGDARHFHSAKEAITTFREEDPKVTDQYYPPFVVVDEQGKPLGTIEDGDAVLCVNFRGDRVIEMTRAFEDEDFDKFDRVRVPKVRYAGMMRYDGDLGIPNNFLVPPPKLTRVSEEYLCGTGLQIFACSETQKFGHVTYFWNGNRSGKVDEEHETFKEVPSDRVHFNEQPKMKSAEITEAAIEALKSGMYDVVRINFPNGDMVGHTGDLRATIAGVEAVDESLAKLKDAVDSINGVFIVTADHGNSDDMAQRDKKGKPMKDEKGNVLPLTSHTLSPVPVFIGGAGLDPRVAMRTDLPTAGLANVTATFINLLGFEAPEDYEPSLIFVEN
Methanococcus maripaludis chaperonin (MmCpn), sequence (Q6LX38 1-543): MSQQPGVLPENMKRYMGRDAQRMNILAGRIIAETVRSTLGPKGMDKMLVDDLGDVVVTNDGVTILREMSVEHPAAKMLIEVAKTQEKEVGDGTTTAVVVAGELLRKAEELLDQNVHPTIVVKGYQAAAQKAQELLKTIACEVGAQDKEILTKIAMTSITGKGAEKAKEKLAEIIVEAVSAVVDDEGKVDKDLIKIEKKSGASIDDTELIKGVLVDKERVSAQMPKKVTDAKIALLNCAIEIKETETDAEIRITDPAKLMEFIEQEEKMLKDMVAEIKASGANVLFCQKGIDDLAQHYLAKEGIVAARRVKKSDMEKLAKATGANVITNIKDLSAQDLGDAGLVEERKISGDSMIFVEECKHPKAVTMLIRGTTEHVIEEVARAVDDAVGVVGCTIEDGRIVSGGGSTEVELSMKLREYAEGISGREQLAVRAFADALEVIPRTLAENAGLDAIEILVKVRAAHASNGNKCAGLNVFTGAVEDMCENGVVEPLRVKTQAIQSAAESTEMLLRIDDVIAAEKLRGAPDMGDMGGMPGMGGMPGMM
D(1A) dopamine receptor (Homo sapiens), sequence (P21728 whole entry, looked up): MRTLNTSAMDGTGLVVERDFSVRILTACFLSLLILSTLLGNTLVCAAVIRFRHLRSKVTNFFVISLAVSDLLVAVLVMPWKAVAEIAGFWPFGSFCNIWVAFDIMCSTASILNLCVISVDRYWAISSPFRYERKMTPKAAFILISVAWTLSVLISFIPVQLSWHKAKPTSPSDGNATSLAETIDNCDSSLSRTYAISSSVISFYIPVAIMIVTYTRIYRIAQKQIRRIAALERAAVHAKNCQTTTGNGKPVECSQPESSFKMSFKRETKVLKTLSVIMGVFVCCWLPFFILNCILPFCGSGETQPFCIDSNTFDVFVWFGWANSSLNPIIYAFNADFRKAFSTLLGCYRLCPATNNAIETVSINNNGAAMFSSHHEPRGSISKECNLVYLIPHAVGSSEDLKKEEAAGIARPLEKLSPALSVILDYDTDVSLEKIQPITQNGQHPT
Galactokinase (Homo sapiens), sequence (P51570 whole entry, looked up): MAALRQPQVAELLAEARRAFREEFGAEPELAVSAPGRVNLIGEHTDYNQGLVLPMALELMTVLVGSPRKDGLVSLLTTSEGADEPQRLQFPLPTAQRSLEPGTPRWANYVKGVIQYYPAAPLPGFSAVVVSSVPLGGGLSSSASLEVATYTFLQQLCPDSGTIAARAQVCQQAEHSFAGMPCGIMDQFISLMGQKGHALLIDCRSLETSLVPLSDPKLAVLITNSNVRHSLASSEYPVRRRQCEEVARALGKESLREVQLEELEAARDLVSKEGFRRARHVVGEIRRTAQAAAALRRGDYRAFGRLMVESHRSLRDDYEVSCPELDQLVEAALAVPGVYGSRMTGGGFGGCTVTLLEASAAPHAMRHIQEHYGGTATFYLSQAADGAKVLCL
Ubiquitin carboxyl-terminal hydrolase 1 (Homo sapiens), sequence (O94782 whole entry, looked up): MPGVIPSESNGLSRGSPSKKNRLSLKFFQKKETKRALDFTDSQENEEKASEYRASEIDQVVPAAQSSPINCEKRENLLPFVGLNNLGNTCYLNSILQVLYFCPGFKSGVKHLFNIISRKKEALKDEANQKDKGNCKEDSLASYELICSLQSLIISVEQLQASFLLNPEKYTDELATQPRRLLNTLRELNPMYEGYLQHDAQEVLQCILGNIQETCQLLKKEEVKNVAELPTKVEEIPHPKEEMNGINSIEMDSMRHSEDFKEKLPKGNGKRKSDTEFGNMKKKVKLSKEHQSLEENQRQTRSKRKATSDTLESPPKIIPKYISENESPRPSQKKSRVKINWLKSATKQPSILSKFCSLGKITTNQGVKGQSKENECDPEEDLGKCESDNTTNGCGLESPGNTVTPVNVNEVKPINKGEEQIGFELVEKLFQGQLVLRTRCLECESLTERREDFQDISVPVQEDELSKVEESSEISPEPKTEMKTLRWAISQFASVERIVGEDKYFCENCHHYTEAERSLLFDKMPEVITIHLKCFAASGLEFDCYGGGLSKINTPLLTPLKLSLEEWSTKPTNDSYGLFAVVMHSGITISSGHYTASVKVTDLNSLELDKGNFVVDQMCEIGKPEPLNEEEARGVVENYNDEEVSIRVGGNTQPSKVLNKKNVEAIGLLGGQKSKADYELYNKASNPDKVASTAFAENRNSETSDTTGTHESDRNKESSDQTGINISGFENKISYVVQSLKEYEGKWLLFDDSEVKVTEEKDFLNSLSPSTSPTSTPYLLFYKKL

In the case of `c1ccc(-c2ccccn2)nc1`, the outcome in experiment [1], in experiment [2], in experiment [3] and in experiment [11] was inactive. Also, the Potency result in [4], in experiment [5], in experiment [6], in experiment [7], in experiment [8] and in [10] was “inactive” each time. Besides, the Potency result in experiment [12], in experiment [13], in experiment [14], in experiment [15], in experiment [16] and in experiment [17] was “inactive” in each case. The Potency entry in experiment [18] is “inactive”. Further, in experiment [9], the activation was 0% (inactive). The viability change in experiment [10] was -0.658%.

Consider `COc1cccc(C(=O)NCCN2CCN(c3ccc(Cl)cc3)CC2)c1`, for which the call in [1], in [2], in experiment [3] and in [11] was inactive. Also, the Potency entry in experiment [4], in experiment [5], in experiment [6], in experiment [7], in experiment [10] and in [12] was “inactive” in each case. Moreover, the Potency result in experiment [13], in [14], in experiment [15], in [16], in experiment [17] and in experiment [18] was “inactive” each time. In addition, the activation in experiment [9] was 0.562% (inactive). The viability change in [10] is -10%.

Turning to `COc1cc2nc(N3CCN(C(=O)OCc4ccccc4)C(C(=O)NC(C)(C)C)C3)nc(N)c2cc1OC` (stereo unspecified), the outcome in experiment [1], in [2], in experiment [3] and in experiment [11] was inactive. For the same compound, the Potency entry in [4], in experiment [5], in [6], in experiment [7], in experiment [10] and in experiment [12] was “inactive” throughout. Besides, the Potency entry in [14], in experiment [15], in [16] and in [17] was “inactive” in each case. Moreover, the activation in [9] is -3.06% (inactive). The viability change in experiment [10] is -20.4%.

In the case of `CN(C)c1nc2c(Br)c(Br)c(Br)c(Br)c2[nH]1`, the outcome in experiment [1], in experiment [2], in experiment [3] and in [11] was inactive. In addition, the Potency result in [4], in experiment [5], in experiment [6], in experiment [7], in experiment [12] and in experiment [13] was “inactive” throughout. The Potency result in experiment [15], in experiment [16], in experiment [17] and in [18] was “inactive” each time. Moreover, the Potency was 1.46 µM (active) in experiment [8] and 16.4 µM (active) in [10]. Besides, in [9], the activation is 5.88% (inactive). The viability change in experiment [10] was -13.2%.

On to `CN(C)c1nc(N)c(C(=O)N=C(N)N)nc1Cl`, for which the compound was classed as inactive in experiment [1], in [2], in experiment [3] and in experiment [11]. Moreover, the Potency result in experiment [4], in [5], in experiment [6], in experiment [7], in experiment [10] and in [12] was “inactive” each time. Further, the Potency result in [13], in experiment [14], in experiment [15], in [16], in [17] and in experiment [18] was “inactive” each time. Moreover, the activation in experiment [9] was 0.625% (inactive). Further, the viability change in [10] came to 1.27%.

As to `OC[C@H]1O[C@@H](n2cnc3c(NC4CCCCC4)ncnc32)[C@H](O)[C@@H]1O`, the compound was called inactive in [1], in [2], in experiment [3] and in [11]. Also, the Potency result in [4], in experiment [5], in experiment [6], in experiment [7], in experiment [10] and in experiment [12] was “inactive” in each case. In addition, the Potency entry in [13], in [14], in experiment [15], in experiment [16], in experiment [17] and in experiment [18] was “inactive” each time. For the same compound, the activation in [9] is 0.562% (inactive). The viability change in experiment [10] is 2.64%.

`CC1(C)CCC=[N+]1[O-]`: the result in experiment [1], in experiment [2], in experiment [3] and in experiment [11] was inactive. Besides, the Potency entry in experiment [4], in experiment [5], in experiment [6], in experiment [7], in [8] and in experiment [10] was “inactive” throughout. Further, the Potency entry in [12], in experiment [13], in experiment [14], in experiment [15], in experiment [16] and in experiment [17] was “inactive” throughout. For the same compound, in experiment [18], the Potency result is “inactive”. Also, in experiment [9], the activation is 1.19% (inactive). Besides, the viability change in experiment [10] was -0.162%.

The values above are taken from PubChem BioAssay (NCATS).
